According to PMC7862700, “An all-to-all approach to the identification of sequence-specific readers for epigenetic DNA modifications on cytosine”:

Key:
Assay in all cases: DAPPL (digital affinity profiling via proximity ligation, sequencing); 10 mM Tris-HCl pH 7.5, 50 mM NaCl, 1 mM DTT, 4% glycerol, room temperature, 30 min; GST-TFs on glutathione beads, 16-mer random dsDNA library, 0.1% formaldehyde crosslink after washing; high values mean tight binding
FEV = molecular target: T1, FEV (Homo sapiens, UniProt Q99581 1-238); settings: protein: recombinant; tags: N-terminal GST; dsDNA, one strand shown
T1 sequence: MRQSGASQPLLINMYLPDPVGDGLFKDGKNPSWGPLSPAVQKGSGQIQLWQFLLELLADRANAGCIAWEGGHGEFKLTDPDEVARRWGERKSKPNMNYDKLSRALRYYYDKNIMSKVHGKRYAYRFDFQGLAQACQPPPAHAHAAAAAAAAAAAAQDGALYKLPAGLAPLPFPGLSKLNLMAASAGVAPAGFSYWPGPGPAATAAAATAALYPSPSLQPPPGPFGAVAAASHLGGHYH
Outline: (§1)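 Human transcription factors were made in yeast as GST fusions, captured on glutathione beads and barcoded with DNA. With a tag-only sample included, the pool was incubated with 200 nmole of a random double-stranded 16-mer DNA library in Tris/NaCl/DTT/glycerol buffer at room temperature for 30 min, then crosslinked with 0.1% formaldehyde after washing, ligated by proximity, amplified and sequenced. For binding signal, each hexamer's read frequency for a factor is divided by its frequency for the tag-only sample.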

ETV5 = ETV5 (Homo sapiens, UniProt P41161 1-510); settings: protein: recombinant; tags: N-terminal GST; dsDNA, one strand shown
Outline: as §1

HSF1 = HSF1 (Homo sapiens, UniProt Q00613 1-529); settings: protein: recombinant; tags: N-terminal GST; chain copies: 3; dsDNA, one strand shown
Outline: as §1

SPIC = molecular target: T2, SPIC (Homo sapiens, UniProt Q8N5J4 1-248); settings: protein: recombinant; tags: N-terminal GST; dsDNA, one strand shown
T2 sequence: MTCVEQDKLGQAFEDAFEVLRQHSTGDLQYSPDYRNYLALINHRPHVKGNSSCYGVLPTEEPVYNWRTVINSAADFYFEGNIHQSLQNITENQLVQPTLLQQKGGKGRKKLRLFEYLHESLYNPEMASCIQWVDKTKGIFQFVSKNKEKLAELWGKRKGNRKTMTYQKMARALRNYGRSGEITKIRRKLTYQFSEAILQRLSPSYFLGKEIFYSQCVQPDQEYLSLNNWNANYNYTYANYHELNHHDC
Outline: as §1

ELF4 = ELF4 (Homo sapiens, UniProt Q99607 1-663); settings: protein: recombinant; tags: N-terminal GST; dsDNA, one strand shown
Outline: as §1

ELK4 = molecular target: T3, ELK4 (Homo sapiens, UniProt P28324-2 1-405); settings: protein: recombinant; tags: N-terminal GST; dsDNA, one strand shown
T3 sequence: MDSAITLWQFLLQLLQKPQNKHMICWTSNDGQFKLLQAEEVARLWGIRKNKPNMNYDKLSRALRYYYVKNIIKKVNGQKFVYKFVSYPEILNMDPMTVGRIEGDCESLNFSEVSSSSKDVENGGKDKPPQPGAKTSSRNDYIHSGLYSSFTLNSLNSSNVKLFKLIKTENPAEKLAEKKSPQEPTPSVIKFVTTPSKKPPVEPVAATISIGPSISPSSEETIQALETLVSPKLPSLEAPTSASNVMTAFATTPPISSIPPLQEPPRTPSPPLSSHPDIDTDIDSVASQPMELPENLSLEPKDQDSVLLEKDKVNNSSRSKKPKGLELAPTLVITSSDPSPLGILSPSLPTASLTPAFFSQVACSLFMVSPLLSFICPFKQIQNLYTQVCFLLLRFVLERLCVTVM
Outline: as §1

ETV2 = molecular target: T4, ETV2 (Homo sapiens, UniProt O00321 1-342); settings: protein: recombinant; tags: N-terminal GST; dsDNA, one strand shown
T4 sequence: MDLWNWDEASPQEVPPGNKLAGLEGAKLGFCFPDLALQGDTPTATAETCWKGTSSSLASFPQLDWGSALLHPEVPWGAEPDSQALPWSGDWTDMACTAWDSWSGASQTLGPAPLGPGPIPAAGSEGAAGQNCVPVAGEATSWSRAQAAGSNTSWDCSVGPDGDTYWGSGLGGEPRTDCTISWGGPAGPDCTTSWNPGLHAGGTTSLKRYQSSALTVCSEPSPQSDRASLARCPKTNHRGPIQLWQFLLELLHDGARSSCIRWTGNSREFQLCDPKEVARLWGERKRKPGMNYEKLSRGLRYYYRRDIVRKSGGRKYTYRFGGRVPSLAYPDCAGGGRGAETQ
Outline: as §1

ELF3 = molecular target: T5, ELF3 (Homo sapiens, UniProt P78545 1-371); settings: protein: recombinant; tags: N-terminal GST; dsDNA, one strand shown
T5 sequence: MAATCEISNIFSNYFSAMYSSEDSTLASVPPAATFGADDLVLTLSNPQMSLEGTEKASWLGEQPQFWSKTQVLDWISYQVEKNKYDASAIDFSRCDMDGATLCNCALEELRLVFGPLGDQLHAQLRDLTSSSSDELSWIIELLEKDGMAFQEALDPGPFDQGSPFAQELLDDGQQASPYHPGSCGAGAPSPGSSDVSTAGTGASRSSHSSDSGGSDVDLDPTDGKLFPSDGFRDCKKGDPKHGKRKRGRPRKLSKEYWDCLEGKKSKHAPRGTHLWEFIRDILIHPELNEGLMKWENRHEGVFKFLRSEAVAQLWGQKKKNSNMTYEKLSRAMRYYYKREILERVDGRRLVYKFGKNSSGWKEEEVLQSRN
Outline: as §1

CRX = CRX (Homo sapiens, UniProt O43186 1-299); settings: protein: recombinant; tags: N-terminal GST; dsDNA, one strand shown
Outline: as §1

ETV1 = ETV1 (Homo sapiens, UniProt P50549 1-477); settings: protein: recombinant; tags: N-terminal GST; dsDNA, one strand shown
Outline: as §1

Chain of ETV1 (P50549 whole entry): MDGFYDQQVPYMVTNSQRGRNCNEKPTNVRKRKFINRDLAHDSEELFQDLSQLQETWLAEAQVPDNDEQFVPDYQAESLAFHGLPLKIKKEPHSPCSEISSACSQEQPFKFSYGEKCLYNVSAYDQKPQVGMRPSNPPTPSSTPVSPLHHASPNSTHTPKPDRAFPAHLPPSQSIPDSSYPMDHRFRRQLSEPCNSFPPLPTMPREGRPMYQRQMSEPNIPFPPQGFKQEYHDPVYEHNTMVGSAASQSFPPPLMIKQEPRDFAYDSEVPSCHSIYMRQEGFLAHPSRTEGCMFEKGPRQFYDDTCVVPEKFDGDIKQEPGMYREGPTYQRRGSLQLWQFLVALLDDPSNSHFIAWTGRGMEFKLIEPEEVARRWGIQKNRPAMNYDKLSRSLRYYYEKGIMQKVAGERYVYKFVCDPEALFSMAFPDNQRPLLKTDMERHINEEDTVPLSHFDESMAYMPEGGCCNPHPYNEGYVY
Chain of ETV5 (P41161 whole entry): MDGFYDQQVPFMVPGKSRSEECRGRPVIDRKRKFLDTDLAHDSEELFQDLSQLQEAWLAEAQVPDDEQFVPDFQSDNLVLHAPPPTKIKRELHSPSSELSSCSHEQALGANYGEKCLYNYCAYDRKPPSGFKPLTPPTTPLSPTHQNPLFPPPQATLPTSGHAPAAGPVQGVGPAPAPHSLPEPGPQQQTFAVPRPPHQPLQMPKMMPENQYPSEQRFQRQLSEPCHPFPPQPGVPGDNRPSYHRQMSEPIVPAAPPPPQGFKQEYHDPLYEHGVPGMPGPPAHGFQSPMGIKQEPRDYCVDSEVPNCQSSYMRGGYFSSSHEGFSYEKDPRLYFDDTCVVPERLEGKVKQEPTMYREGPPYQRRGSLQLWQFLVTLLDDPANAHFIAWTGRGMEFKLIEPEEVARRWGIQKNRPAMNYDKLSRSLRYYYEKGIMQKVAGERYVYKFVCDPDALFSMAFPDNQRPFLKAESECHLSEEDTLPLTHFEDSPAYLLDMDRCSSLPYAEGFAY
Chain of CRX (O43186 whole entry): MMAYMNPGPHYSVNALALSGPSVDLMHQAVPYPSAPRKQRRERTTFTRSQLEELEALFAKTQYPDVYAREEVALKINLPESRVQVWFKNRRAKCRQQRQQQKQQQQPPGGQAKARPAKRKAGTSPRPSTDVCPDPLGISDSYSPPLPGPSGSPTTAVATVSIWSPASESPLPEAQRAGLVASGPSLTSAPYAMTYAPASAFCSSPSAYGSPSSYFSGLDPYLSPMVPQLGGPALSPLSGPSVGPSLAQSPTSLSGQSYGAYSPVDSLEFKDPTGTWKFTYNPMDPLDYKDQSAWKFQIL
Chain of ELF4 (Q99607 whole entry): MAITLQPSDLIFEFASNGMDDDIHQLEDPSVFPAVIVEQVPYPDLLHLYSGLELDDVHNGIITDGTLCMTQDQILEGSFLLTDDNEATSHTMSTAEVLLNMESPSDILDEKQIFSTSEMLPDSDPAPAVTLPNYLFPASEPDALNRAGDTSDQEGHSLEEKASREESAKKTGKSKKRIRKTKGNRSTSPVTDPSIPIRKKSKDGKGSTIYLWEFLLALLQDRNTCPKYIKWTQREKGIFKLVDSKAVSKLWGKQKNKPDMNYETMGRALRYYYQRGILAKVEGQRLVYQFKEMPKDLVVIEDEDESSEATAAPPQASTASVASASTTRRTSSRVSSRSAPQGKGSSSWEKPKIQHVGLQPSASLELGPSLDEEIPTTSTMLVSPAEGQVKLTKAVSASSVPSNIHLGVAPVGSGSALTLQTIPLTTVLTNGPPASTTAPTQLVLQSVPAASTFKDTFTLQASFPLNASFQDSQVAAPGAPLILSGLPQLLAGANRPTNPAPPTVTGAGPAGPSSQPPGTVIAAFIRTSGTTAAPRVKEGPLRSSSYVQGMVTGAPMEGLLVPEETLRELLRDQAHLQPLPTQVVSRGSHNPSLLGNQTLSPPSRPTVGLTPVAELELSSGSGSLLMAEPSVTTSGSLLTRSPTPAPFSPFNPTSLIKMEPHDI
Chain of HSF1 (Q00613 whole entry): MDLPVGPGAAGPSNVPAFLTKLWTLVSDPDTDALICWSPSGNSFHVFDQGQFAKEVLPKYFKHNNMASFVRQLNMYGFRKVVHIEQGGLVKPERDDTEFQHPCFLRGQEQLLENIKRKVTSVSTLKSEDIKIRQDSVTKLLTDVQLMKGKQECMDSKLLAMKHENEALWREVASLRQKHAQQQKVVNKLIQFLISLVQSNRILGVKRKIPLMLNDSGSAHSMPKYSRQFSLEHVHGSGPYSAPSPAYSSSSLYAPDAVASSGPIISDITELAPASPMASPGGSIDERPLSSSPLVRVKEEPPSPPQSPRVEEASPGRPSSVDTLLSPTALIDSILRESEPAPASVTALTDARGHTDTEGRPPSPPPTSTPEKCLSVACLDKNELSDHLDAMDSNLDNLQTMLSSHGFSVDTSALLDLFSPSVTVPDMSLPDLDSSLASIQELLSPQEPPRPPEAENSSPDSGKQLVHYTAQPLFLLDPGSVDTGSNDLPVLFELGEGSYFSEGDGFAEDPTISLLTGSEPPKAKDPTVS

Question: How did the binding signal (FEV) turn out when TCTGGC was run?
Answer: Its binding signal is 1.16 fold enrichment (6-mer frequency, TF over GST control).

Question: And the binding signal (ETV5)?
Answer: The binding signal was 1.11 fold enrichment (6-mer frequency, TF over GST control).

Question: What about the binding signal (HSF1) of the same sequence?
Answer: Its binding signal is 1.89 fold enrichment (6-mer frequency, TF over GST control).

Question: And the binding signal (SPIC)?
Answer: The binding signal was 1.38 fold enrichment (6-mer frequency, TF over GST control).

Question: What about the binding signal (ELF4) of the same sequence?
Answer: The binding signal was 1.4 fold enrichment (6-mer frequency, TF over GST control).

Question: What about the binding signal (ELK4) of the same sequence?
Answer: The binding signal was 1.44 fold enrichment (6-mer frequency, TF over GST control).

Question: What about the binding signal (ETV2) of the same sequence?
Answer: The binding signal was 1.28 fold enrichment (6-mer frequency, TF over GST control).

Question: And the binding signal (ELF3)?
Answer: Its binding signal is 1.03 fold enrichment (6-mer frequency, TF over GST control).

Question: And the binding signal (CRX)?
Answer: The binding signal was 1.31 fold enrichment (6-mer frequency, TF over GST control).

Question: And the binding signal (ETV1)?
Answer: The binding signal was 1.24 fold enrichment (6-mer frequency, TF over GST control).
